The values below come from PubChem BioAssay (Tox21).

Results filed as inconclusive are left out. Activity calls are given as the source filed them. Unless noted, calls follow the shape of the dose curve; as a rule, active = well fitted curve in the direction sought with a large enough effect in the repeat runs; inconclusive = weak or mixed curves; inactive = no such curve, though single readings can be large; an effect the other way counts as inactive or inconclusive.

The nature of test [1]: qHTS assay to identify small molecule agonists of the RXR signaling pathway - cell viability counter screen (AID 1159529). Also: nearly all actives have a fitted effect of over 50% in size. Also: potency is read from the fitted curve at half-maximal effect. The procedure, abridged:
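CellTiter-Glo luminescence gave viability in the wells also read for beta-lactamase. Cells (RXR-alpha-UAS-bla HEK 293T, 2% charcoal-stripped FBS medium) had 5 hr plating, then 16 hr compound exposure at 37 C; tetraoctyl ammonium bromide served as positive control.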
Background: Quantitative high-throughput screening tests each substance at several concentrations.

A short description of test [2]: qHTS assay to identify small molecule antagonists of the retinoid acid receptor (RAR) signaling pathway - cell viability counter screen (AID 1159551). Also: nearly all actives have a fitted effect of over 35% in size. Also: potency is read from the fitted curve at half-maximal effect. In outline:
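Cells (C3RL4) are plated, incubated overnight, dosed with compound in DMSO, then given retinol at 1 uM final. After 6 h at 37 C, CellTiter-Glo is added and luminescence read following 30 min at room temperature.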

Test [3] can be described thus: qHTS assay to identify small molecule agonists of the retinoic acid receptor (RAR) signaling pathway (AID 1159553). The procedure, abridged: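 Seed C3RL4 reporter cells at 1,000 per well and incubate overnight at 37 C. Add compounds in DMSO, incubate 6 hr. Add luciferase reagent, wait 30 min at room temperature, read luminescence.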
A short description of test [4]: qHTS assay to identify small molecule antagonists of the retinoic acid receptor (RAR) signaling pathway (AID 1159552; also: nearly all actives have a fitted effect of over 50% in size). In outline:
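Luminescent RARE reporter read-out in C3RL4 cells: 6 hr co-treatment at 37 C of test compounds with retinol at 1 uM final. Cells plated overnight beforehand; luciferase reagent incubated 30 min at room temperature before reading.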

Test [5] in a line: qHTS assay to identify small molecule antagonists of the estrogen related receptor (ERR) signaling pathway - cell viability counter screen (AID 1224818). Also: series mostly up to about 46 µM. The procedure, abridged:
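ERR cells, 2,000/well; 6 h settle at 37 C/5% CO2; compound pin transfer (DMSO); 17.5 h at 37 C; CellTiter-Fluor, 30 min, fluorescence read.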

Test [6] in a line: qHTS assay to identify small molecule antagonists of the estrogen related receptor (ERR) signaling pathway (AID 1224819;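 also: luminescence from an ERR-driven luciferase reporter measured with One-Glo reagent; series mostly up to about 46 µM; nearly all actives have a fitted effect of over 50% in size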). The procedure, abridged:
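qHTS in ERR cells, 2,000/well, 1536 format. Cpd (DMSO) added after 6 h settle, 18 h 37 C. One-Glo luminescence, 30 min RT.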

Test [7] in a line: qHTS assay to identify small molecule agonists of the estrogen related receptor (ERR) signaling pathway (AID 1224820). In outline:
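Following a 6 h settling period, 2,000 ERR cells per well receive DMSO-dissolved compounds by pin tool and incubate 18 h at 37 C; agonist activity is scored from One-Glo luminescence read 30 min post-addition.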

In test [8] the test system is estrogen-related receptor alpha (ERRalpha) with PGC-1alpha coactivator, human. The test is described as follows: qHTS assay to identify small molecule antagonists of the estrogen related receptor signaling pathway with the pleiotropic PPARgamma coactivator (PGC) (AID 1224821; calls by dose curve;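 also: series mostly up to about 46 µM; lower luminescence signal means antagonism of PGC/ERR signalling; nearly all actives have a fitted effect of over 50% in size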). In outline: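 Screening used NTP's PGC/ERR cells, dosed via pin tool with compound in DMSO alongside positive and negative controls. After 18 h at 37 C, One-Glo reagent sat 30 min at room temperature before luminescence detection.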

The nature of test [9]: qHTS assay to identify small molecule antagonists of the estrogen related receptor signaling pathway with the pleiotropic PPARgamma coactivator (PGC) cell viability counter screen (AID 1224822;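 also: series mostly up to about 46 µM; viability read after 17.5 h compound exposure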). The procedure, abridged:
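Multiplexed viability counter screen run in PGC/ERR cells treated with compounds for 17.5 h at 37 C; live-cell protease signal measured by CellTiter-Fluor fluorescence.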

A short description of test [10]: qHTS assay to identify small molecule agonists of the estrogen related receptor signaling pathway with the pleiotropic PPARgamma coactivator (PGC) (AID 1224823). The procedure, abridged: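 In this quantitative high-throughput screen, an 18 h, 37 C treatment of PGC/ERR cells with compounds in DMSO preceded a One-Glo luminescence read taken after 30 min at room temperature.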

In the case of `CC(C)(C)OCC1CO1` (stereo unspecified), the Potency entry in [1], in test [2] and in [3] was “inactive” in each case.

Consider `CCC(Cl)CCC(Cl)C(Cl)CC(Cl)C(Cl)C(Cl)CCl` (stereo unspecified), for which the Potency result in test [1] and in test [4] was “inactive” each time.

In the case of `CCC(=O)O[C@]1(C(=O)CCl)[C@@H](C)C[C@H]2[C@@H]3CCC4=CC(=O)C=C[C@]4(C)[C@@]3(F)[C@@H](O)C[C@@]21C`, the Potency entry in test [1] and in test [4] was “inactive” each time.

With `Brc1c2ccccc2cc2ccccc12`, the Potency in test [1] is 35 µM (active). The Potency entry in test [2] and in test [3] was “inactive” in each case.

Turning to `CCCCCCCCCCCc1ccccc1`, the Potency entry in test [1], in test [2] and in test [3] was “inactive” throughout.

In the case of `Cc1c(N)cccc1[N+](=O)[O-]`, the Potency entry in [1], in test [2] and in test [3] was “inactive” throughout.

With `CCC(C)c1cc(C(C)(C)C)c(O)c(C(C)(C)C)c1` (stereo unspecified), the Potency result in test [1], in test [2] and in test [3] was “inactive” each time.

For the compound `CC(C)CC(=O)C1C(=O)c2ccccc2C1=O`, the Potency entry in test [1], in [2] and in test [3] was “inactive” each time.

For the compound `O=C1OC(CN2CCOCC2)CN1/N=C/c1ccc([N+](=O)[O-])o1` (stereo unspecified), the Potency entry in [1], in test [2] and in test [3] was “inactive” each time.

Regarding `COc1cc2nc(Cl)nc(N)c2cc1OC`, the Potency entry in [1], in test [2] and in [3] was “inactive” each time.

For `C=CC1CC2C=CC1C2` (stereo unspecified), the Potency entry in test [1] and in test [4] was “inactive” each time.

Consider `CC(=O)[O][Al][O]C(C)=O`, for which the Potency entry in [1], in test [2] and in test [3] was “inactive” throughout.

Regarding `NC(=O)C(c1ccccc1)(c1ccccc1)[C@@H]1CCN(CCc2ccc3c(c2)CCO3)C1`, the Potency entry in test [1], in test [2] and in test [3] was “inactive” each time.

Regarding `Cc1cccc(Nc2ccccc2)c1`, the Potency entry in test [1] and in test [4] was “inactive” each time.

`Nc1ccc(S(=O)(=O)Nc2ccccc2)cc1`: the Potency result in test [1] and in test [4] was “inactive” throughout.

In the case of `Cc1ccccc1S(=O)(=O)O`, the Potency result in test [1], in test [2] and in [3] was “inactive” throughout.

Regarding `O=S(=O)(Oc1ccc(Cl)cc1)c1ccccc1`, the Potency result in [1] and in test [4] was “inactive” in each case.

As to `c1ccc(CNCCNCc2ccccc2)cc1`, the Potency result in test [1], in test [2] and in [3] was “inactive” throughout.

With `CC1(c2ccccc2)OC(C(=O)O)=CC1=O` (stereo unspecified), the Potency result in [1], in test [2] and in test [3] was “inactive” in each case.

For `CCOc1ccc(N)c([N+](=O)[O-])c1`, the Potency result in test [1], in test [2] and in test [3] was “inactive” in each case.

Regarding `C=C(C)C(=O)OCCOCC`, the Potency result in [1], in [2] and in [3] was “inactive” each time.

As for `CCCn1cnc2c1c(=O)n(CCCCC(C)=O)c(=O)n2C`, the Potency entry in [1], in test [2], in test [6] and in test [8] was “inactive” each time. Besides, the result in test [5], in test [7], in [9] and in test [10] was inactive.

With `Clc1ccc(Cn2c(CN3CCCC3)nc3ccccc32)cc1`, the Potency result in test [1], in test [2] and in test [3] was “inactive” in each case. The call in [5] was inactive.

`C[Si](C)(CCCN)O[Si](C)(C)CCCN`: the Potency entry in test [1], in test [4] and in test [3] was “inactive” in each case.

As for `CCN(CC)c1ccc2c(-c3ccccc3C(=O)O)c3ccc(=[N+](CC)CC)cc-3oc2c1`, the Potency in test [2] is 19.3 µM (active).

Turning to `Cc1oc(-c2ccccc2)nc1CCOc1cccc2c1ccn2CCC(=O)O`, in [2], the Potency entry is “inactive”.

In the case of `C[C@H]1C[C@H]2[C@@H]3CCC4=CC(=O)C=C[C@]4(C)[C@@]3(Cl)[C@@H](O)C[C@]2(C)[C@@]1(O)C(=O)CO`, the Potency result in test [2] was “inactive”.

On to `COc1ccc(C(=O)Nc2nc3ccccc3c(NCc3ccccc3)c2C#N)cc1`, for which, in test [2], the Potency entry is “inactive”.

For `COc1cc2c(cc1OC)C(C(C(=O)N(CCc1ccc(OC)c(OC)c1OC)CCc1ccc(OC)c(OC)c1OC)c1ccccc1)=NCC2` (stereo unspecified), the Potency result in test [1], in [4] and in [3] was “inactive” in each case.

Consider `CCCCCCCCCCCCCCCCCCOS(=O)(=O)O`, for which, in test [1], the Potency is 43.6 µM (active). Moreover, the Potency entry in test [4] and in test [3] was “inactive” in each case.

`NS(=O)(=O)c1ccc(N2CCCCS2(=O)=O)cc1`: the Potency entry in [1], in test [4] and in [3] was “inactive” in each case.

As for `OC(CN1CCC(Cc2ccc(F)cc2)CC1)c1ccc(Cl)cc1` (stereo unspecified), the Potency result in test [1] and in test [4] was “inactive” throughout. Besides, the call in [5] and in test [9] was inactive.

For `Nc1c(CC(=O)O)cccc1C(=O)c1ccc(Br)cc1`, the Potency result in test [1] and in test [3] was “inactive” in each case.

Take `S=C([S-])NCCNC(=S)[S-].[Mn+2]`: the Potency entry in [2] is “inactive”.

As for `O[C@@H](COc1cccc2ncccc12)CN1CCN(C2c3ccccc3[C@@H]3[C@H](c4ccccc42)C3(F)F)CC1` (stereo partly specified), the Potency result in [2] was “inactive”.

Regarding `CN(C)c1ccc(C(c2ccccc2)c2ccc(N(C)C)cc2)cc1`, the Potency result in test [2] is “inactive”.

With `C=CCOc1ccccc1OCC(O)CNC(C)C` (stereo unspecified), the Potency entry in [1] and in test [3] was “inactive” each time.
